Test results reported in PubChem BioAssay AID1159580 (chemical genetic matrix, 2015).
The whole screen tested about 5,500 compounds, of which about 2,000 (36%) were called active. Not shown: some 18% with an inconclusive outcome. No stated cut-off is given here; in the data, active means normalized growth mostly below about 0.91 (no sharp cut-off); inconclusive means no clear call, values can overlap the other calls; inactive means mostly above about 0.92. The list shows a part of the results.

Test: chemical genetic growth profiling, strain panel (AID 1159580);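 further: tested at 20 µM; growth read once vehicle control cultures reached saturation at 30 °C; 1 = growth at the plate median or of vehicle wells; lower values mean less growth of the strain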
Conditions: growth OD

Measured: normalized growth

CC[C@H]1OC(=O)[C@H](C)[C@@H](O[C@H]2C[C@@](C)(OC)[C@@H](O)[C@H](C)O2)[C@H](C)[C@@H](O[C@@H]2O[C@H](C)C[C@H](N(C)C)[C@H]2O)[C@](C)(OC)C[C@@H](C)C(=O)[C@H](C)[C@@H](O)[C@]1(C)O
inactive: S. cerevisiae deletion strains, locus YAL013W, strain DEP1, active compounds read low 0.992 | S. cerevisiae deletion strains, locus YBR021W, strain FUR4, active compounds read low 1.01 | S. cerevisiae deletion strains, locus YBR229C, strain ROT2, active compounds read low 0.989 | S. cerevisiae deletion strains, locus YCL029C, strain bik1, active compounds read low 0.994 | S. cerevisiae deletion strains, locus YDL035C, strain GPR1, active compounds read low 0.977 | S. cerevisiae deletion strains, locus YDL074C, strain BRE1, active compounds read low 0.949 | S. cerevisiae deletion strains, locus YDL101C, strain DUN1, active compounds read low 0.992 | S. cerevisiae deletion strains, locus YDL134C, strain PPH21, active compounds read low 0.989 | S. cerevisiae deletion strains, locus YDL185W, strain tfp1, active compounds read low 0.994 | S. cerevisiae deletion strains, locus YDL192W, strain arf1, active compounds read low 0.966 | S. cerevisiae deletion strains, locus YDR101C, strain arx1, active compounds read low 0.973 | S. cerevisiae deletion strains, locus YDR150W, strain NUM1, active compounds read low 0.987 | S. cerevisiae deletion strains, locus YDR162C, strain NBP2, active compounds read low 0.974 | S. cerevisiae deletion strains, locus YDR318W, strain mcm21, active compounds read low 0.986 | S. cerevisiae deletion strains, locus YDR388W, active compounds read low 0.986 | S. cerevisiae deletion strains, locus YDR502C, strain sam2, active compounds read low 0.99 | S. cerevisiae deletion strains, locus YEL061C, strain CIN8, active compounds read low 0.985 | S. cerevisiae deletion strains, locus YER110C, active compounds read low 1.04 | S. cerevisiae deletion strains, locus YER155C, strain BEM2, active compounds read low 0.987 | S. cerevisiae deletion strains, locus YER167W, strain BCK2, active compounds read low 0.986 | S. cerevisiae deletion strains, locus YGL078C, strain dbp3, active compounds read low 1.01 | S. cerevisiae deletion strains, locus YGL086W, strain mad1, active compounds read low 0.969 | S. cerevisiae deletion strains, locus YGL248W, strain PDE1, active compounds read low 0.986 | S. cerevisiae deletion strains, locus YGR078C, strain PAC10, active compounds read low 0.991 | S. cerevisiae deletion strains, locus YGR135W, strain pre9, active compounds read low 0.989 | S. cerevisiae deletion strains, locus YGR229C, strain SMI1, active compounds read low 0.963 | S. cerevisiae deletion strains, locus YGR252W, strain gcn5, active compounds read low 0.932 | S. cerevisiae deletion strains, locus YHR030C, strain SLT2, active compounds read low 0.986 | S. cerevisiae deletion strains, locus YHR079C, strain IRE1 (second series), active compounds read low 0.983 | S. cerevisiae deletion strains, locus YHR094C, strain hxt1, active compounds read low 0.982 | S. cerevisiae deletion strains, locus YHR129C, strain ARP1, active compounds read low 0.981 | S. cerevisiae deletion strains, locus YHR200W, strain rpn10, active compounds read low 0.98 | S. cerevisiae deletion strains, locus YIL066C, strain RNR3, active compounds read low 0.985 | S. cerevisiae deletion strains, locus YIL073C, strain SPO22, active compounds read low 0.985 | S. cerevisiae deletion strains, locus YIL125W, strain kgd1, active compounds read low 1.01 | S. cerevisiae deletion strains, locus YIR030C, strain dcg1, active compounds read low 0.999 | S. cerevisiae deletion strains, locus YJL095W, strain BCK1, active compounds read low 0.971 | S. cerevisiae deletion strains, locus YJL134W, strain LCB3, active compounds read low 0.989 | S. cerevisiae deletion strains, locus YJL168C, strain set2, active compounds read low 0.978 | S. cerevisiae deletion strains, locus YJL187C, strain SWE1 (second series), active compounds read low 0.989 | S. cerevisiae deletion strains, locus YJR043C, strain POL32, active compounds read low 0.958 | S. cerevisiae deletion strains, locus YJR075W, strain HOC1, active compounds read low 0.954 | S. cerevisiae deletion strains, locus YKL009W, strain mrt4, active compounds read low 0.997 | S. cerevisiae deletion strains, locus YKL068W, active compounds read low 0.982 | S. cerevisiae deletion strains, locus YKL085W, strain MDH1 (second series), active compounds read low 0.978 | S. cerevisiae deletion strains, locus YKL085W, strain MDH1, active compounds read low 0.978 | S. cerevisiae deletion strains, locus YKL190W, strain CNB1, active compounds read low 0.967 | S. cerevisiae deletion strains, locus YKR001C, strain vps1, active compounds read low 0.999 | S. cerevisiae deletion strains, locus YLR039C, strain RIC1, active compounds read low 0.979 | S. cerevisiae deletion strains, locus YLR058C, strain SHM2, active compounds read low 0.987 | S. cerevisiae deletion strains, locus YLR102C, strain apc9, active compounds read low 0.997 | S. cerevisiae deletion strains, locus YLR262C, strain YPT6, active compounds read low 1.03 | S. cerevisiae deletion strains, locus YLR268W, strain sec22, active compounds read low 0.987 | S. cerevisiae deletion strains, locus YLR330W, strain CHS5, active compounds read low 0.992 | S. cerevisiae deletion strains, locus YLR342W, strain FKS1 (second series), active compounds read low 0.956 | S. cerevisiae deletion strains, locus YLR371W, strain rom2, active compounds read low 0.967 | S. cerevisiae deletion strains, locus YLR418C, strain cdc73, active compounds read low 0.916 | S. cerevisiae deletion strains, locus YML016C, strain PPZ1, active compounds read low 0.986 | S. cerevisiae deletion strains, locus YML032C, strain rad52, active compounds read low 0.971 | S. cerevisiae deletion strains, locus YML124C, strain tub3, active compounds read low 0.983 | S. cerevisiae deletion strains, locus YMR078C, strain ctf18, active compounds read low 1 | S. cerevisiae deletion strains, locus YMR223W, strain ubp8, active compounds read low 0.998 | S. cerevisiae deletion strains, locus YMR263W, strain SAP30, active compounds read low 0.987 | S. cerevisiae deletion strains, locus YMR307W, strain GAS1, active compounds read low 0.789 | S. cerevisiae deletion strains, locus YNL067W, strain RPL9B, active compounds read low 0.983 | S. cerevisiae deletion strains, locus YNL128W, strain TEP1, active compounds read low 0.979 | S. cerevisiae deletion strains, locus YNL153C, strain GIM3, active compounds read low 0.983 | S. cerevisiae deletion strains, locus YNL233W, strain BNI4, active compounds read low 0.982 | S. cerevisiae deletion strains, locus YNL250W, strain rad50, active compounds read low 1 | S. cerevisiae deletion strains, locus YNL271C, strain bni1, active compounds read low 1.01 | S. cerevisiae deletion strains, locus YNL298W, strain CLA4, active compounds read low 1.02 | S. cerevisiae deletion strains, locus YNL307C, strain MCK1, active compounds read low 1 | S. cerevisiae deletion strains, locus YNL322C, strain KRE1, active compounds read low 0.987 | S. cerevisiae deletion strains, locus YNR052C, strain pop2, active compounds read low 0.937 | S. cerevisiae deletion strains, locus YOL006C, strain TOP1, active compounds read low 0.757 | S. cerevisiae deletion strains, locus YOL012C, strain htz1 0.325 | S. cerevisiae deletion strains, locus YOL147C, strain pex11, active compounds read low 0.993 | S. cerevisiae deletion strains, locus YOR061W, strain CKA2, active compounds read low 0.987 | S. cerevisiae deletion strains, locus YOR069W, strain VPS5, active compounds read low 0.98 | S. cerevisiae deletion strains, locus YOR136W, strain idh2, active compounds read low 1.01 | S. cerevisiae deletion strains, locus YOR144C, strain elg1, active compounds read low 0.973 | S. cerevisiae deletion strains, locus YOR184W, strain ser1, active compounds read low 0.991 | S. cerevisiae deletion strains, locus YOR316C, strain cot1, active compounds read low 0.986 | S. cerevisiae deletion strains, locus YPL055C, strain LGE1, active compounds read low 0.962 | S. cerevisiae deletion strains, locus YPL241C, strain CIN2, active compounds read low 0.976 | S. cerevisiae deletion strains, locus YPR119W, strain clb2, active compounds read low 0.975 | S. cerevisiae deletion strains, locus YPR141C, strain kar3, active compounds read low 1.01 | S. cerevisiae deletion strains, locus YPR163C, strain tif3, active compounds read low 0.955 | S. cerevisiae deletion strains, locus YPR167C, strain met16, active compounds read low 0.996 | S. cerevisiae deletion strains, strain wtn01, active compounds read low 0.964 | S. cerevisiae strains, strain wild type, active compounds read low 0.982
